Assay outcomes (PubChem BioAssay)
Shn3 inh set2: reduces Shn3 3'UTR luciferase signal in osteoblasts | actives 0.52% (n = 360,000) | inhibition, % at 12.5 µM | AID 588674 | Clone20 osteoblast Shn3 3'UTR firefly luciferase, 24 h;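 active = mean inhibition of at least 75% with every replicate also reaching 75%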;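 note: 0% = median of neutral control wells and 100% = pilot-screen positive control compound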
697 NFkB inh: lowers PMA/ionomycin-induced NF-kB signal in 697 B cells. actives 0.33% (n = 330,000). inhibition, % at 4 µM. 697 B-cell NF-kB luciferase reporter, 16 h; in the data active = inhibition above about 35%
Jurkat NFkB inh: lowers PMA/ionomycin-induced NF-kB signal in Jurkat cells | PMA/ionomycin-induced NF-kB luciferase reporter, luminescence | inhibition, % at 4 µM | actives 0.53% (n = 330,000) | AID 435003; in the data active = inhibition above about 50%
aSyn UTR inh: MLPCN primary screen, SNCA 5' untranslated region. actives 0.82% (n = 300,000). AID 1813. inhibition, % (tested at 7.5 µM). alpha-synuclein 5'UTR reporter, inhibitor activity; in the data active = inhibition above about 60%;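 note: H4 neuroglioblastoma cells stably carrying SNCA 5'UTR luciferase fusion; 0% = DMSO wells and 100% = positive control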
H9c2 TAG inh: triacylglycerol accumulation inhibition; H9c2 cells, Nile Red lipid (TAG) fluorescence; cells loaded with 200 µM oleic acid; inhibition, % at 12.5 µM; actives 0.66% (n = 230,000); AID 651582;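 active = pattern-corrected inhibition of lipid staining of at least 50% with the nuclear-stain viability signal not falling by more than 50%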;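 note: 0% = DMSO wells and 100% = triacsin C control wells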
Gli-Sufu antag: blocks Gli-Sufu signaling in a luciferase reporter | AID 588413 | inhibition, % at 5 µM | actives 0.74% (n = 340,000) | Sufu-KO-LIGHT fibroblasts, Gli luciferase reporter luminescence;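 active = inhibition above about 55%, limit read from the data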;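 note: 0% = DMSO-treated cells and 100% = wells with medium but no cells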
697 NFkB conf: inhibitors of the PMA/ionomycin-induced NF-kB reporter in 697 B cells, retest; shares compounds with 697 NFkB inh; AID 449746; inhibition, % at 4 µM; actives 35% (n = 2,000); 697 B-cell NF-kB luciferase, 16 h; in the data active = inhibition mostly above about 28%, no sharp cut-off; inactive = mostly below about 22%
Starred values were filed as active, the others as inactive; i = inactive; ? = inconclusive; · = no result shown. The list is not random: actives were taken first. Their share in the collection is about 2.3%.

SMILES | Shn3 inh set2 | 697 NFkB inh | Jurkat NFkB inh | aSyn UTR inh | H9c2 TAG inh | Gli-Sufu antag | 697 NFkB conf
COc1ccc(/C=N\n2nnc3ccccc32)cc1 | 49 | -294 | -147 | 73* | 27 | -134 | -215
COc1ccc(C(=O)/C=C2\Sc3ccccc3N2C)cc1 | -87 | -150 | -143 | -179 | · | -109 | ·
Cc1ccc2oc(/N=C(\N)NC(=O)C3CC3)nc2c1 | 3 | -265 | -23 | 5 | 34 | -93 | -325
COc1cc(/C=C2\SC(=S)N(CCC(=O)NC3CCCC3)C2=O)cc(OC)c1OC | -9 | 8 | 19 | -71 | · | -13 | ·
Cc1ccc(/C=C2\SC(=S)N(CCC(=O)Nc3cccnc3)C2=O)cc1 | 3 | 52* | 0 | 21 | -9 | -4 | 27
Cc1ccc(NC(=O)c2ccccc2O)cc1 | -66 | -213 | -97 | -37 | -8 | 2 | ·
Cc1ccc(NC(=O)COC(=O)C2CC2(Cl)Cl)cc1C (stereo not drawn) | -22 | -7 | -7 | -18 | -14 | -7 | ·
C=CCN(c1ccccc1OC)S(=O)(=O)c1cccc(C(=O)OC2CCOC2=O)c1 (stereo not drawn) | 52 | -16 | -1 | · | 4 | 12 | ·
S=C(Nc1ccc2nsnc2c1)N1CCCCC1 | -45 | · | · | · | · | -6 | ·
CC1CCN(CCCNC(=O)COc2cc(=O)n(C)c3ccccc23)CC1 | -13 | 36* | 4 | 7 | · | 7 | 23*
CSC1CCCCC1(O)CSc1nc2c(cc1C#N)CCCC2 (stereo not drawn) | -2 | 40* | -12 | ? | · | 2 | 48*
O=C(COc1cccc2cccnc12)NNC(=S)Nc1ccccc1 | · | 11 | 11 | -27 | · | · | ·
COc1cc(OC)c2c(-c3ccccc3)cc(=O)oc2c1C(CC(=O)N1CCCC1)c1ccc2c(c1)OCO2 (stereo not drawn) | 3 | 10 | 7 | 33 | 7 | 8 | ·
COc1cc(CCC(=O)Nc2ncc(C)s2)cc(OC)c1OC | 13 | 2 | 9 | 13 | · | 9 | ·
O=C1NC(c2cc(Cl)cc([N+](=O)[O-])c2O)Nc2ccccc21 (stereo not drawn) | -11 | 36* | -15 | 7 | -6 | 2 | -2
CCc1c(C(=O)NC2CCCc3ccccc32)[nH]c(C)c1C(C)=O (stereo not drawn) | 47 | -301 | -27 | 64* | · | 10 | -16
COc1ccc(-c2ccc(C(C)=O)cc2)cc1[C@H]1[C@H]2C=CC[C@@H](C)[C@@H]2C(=O)N1Cc1ccccc1 | 33 | 48* | 31 | 13 | -7 | 18 | 49*
CCCCNC(=O)c1onc(CSc2ccncc2)c1C(=O)NCCCC | 18 | 14 | -11 | -21 | -4 | 11 | ·
COc1cc(/C=N/NC(=O)C2CC(=O)N(c3ccc(C)cc3)C2)cc(OC)c1OC (stereo not drawn) | -3 | 35 | 12 | 29 | · | -5 | 21
S=C(c1ccc(-c2ccccc2)cc1)N1CCOCC1 | 26 | 55* | 13 | 64* | · | -2 | -10
CCOC(=O)N1CCC(NC(=O)C(Cc2ccccc2)NC(=O)C2CCCCC2)CC1 (stereo not drawn) | -4 | -37 | -19 | -5 | 19 | -2 | ·
C/C(=N\NC(=O)c1c(C)nc2ccccn12)c1ccccc1F | 6 | 1 | 0 | -20 | · | 17 | ·
O=C(Nc1cccs1)Nc1c(F)c(F)cc(F)c1F | 48 | 22 | -4 | -2 | · | 10 | ·
CCCOc1ccc(/C=C2/C(=O)ON=C2C)cc1OCC | 13 | 23 | 3 | -13 | · | 3 | ·
CCn1cc(S(=O)(=O)Nc2ccc3c(c2)OCCO3)cn1 | 27 | -10 | 16 | -36 | -8 | 15 | ·
Cc1nc(/C=C/c2ccccc2)[nH]c(=O)c1-c1ccccc1 | -87 | -254 | 6 | -15 | · | -106 | -163
O=C(CCCN1C(=O)/C(=C/c2ccccc2Cl)SC1=S)Nc1ccccn1 | 24 | 46* | 12 | 42 | · | 9 | 68*
